# Assay results: the supplement of paper PMC4466140
# B1: unnamed (peptide)
# chain: QRKSLRRPTLSKPAV
# Key:
# Assay in all cases: SPOT peptide array binding signal intensity (averaged, normalized) (arbitrary units (background-subtracted, floor 0; scale differs between SH3 domains)); higher = stronger binding of the SH3 domain to the peptide
# CaNbp2 = molecular target: CaNbp2
# Description: (§1)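 GST-tagged SH3 domains from S. cerevisiae (Sc), A. gossypii (Ag), C. albicans (Ca) and S. pombe (Sp) were incubated at 10 ug/ml overnight at 4 C on cellulose SPOT membranes carrying 292 synthetic 15-mer peptides mined from the S. cerevisiae proteome (cysteines replaced by serines). Binding was detected with anti-GST antibody, HRP secondary and chemiluminescence, quantified with Genespotter, and reported as normalized spot intensities averaged over biological replicates.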
# CaRvs167 = molecular target: CaRvs167
# Description: as §1
# CaRvs167-3 = molecular target: CaRvs167-3
# Description: as §1
# CaSho1 = molecular target: CaSho1
# Description: as §1
# CaSla1-D1-D2 = molecular target: CaSla1-D1-D2
# Description: as §1
# CaSla1-D3 = molecular target: CaSla1-D3
# Description: as §1
# ScAbp1 = molecular target: ScAbp1
# Description: as §1
# ScBbc1 = molecular target: ScBbc1
# Description: as §1
# ScBem1-D1 = molecular target: ScBem1-D1
# Description: as §1
# ScBzz1-D1 = molecular target: ScBzz1-D1
# Description: as §1
# ScBzz1-D2 = molecular target: ScBzz1-D2
# Description: as §1
# ScCyk3 = molecular target: ScCyk3
# Description: as §1
# ScFus1 = molecular target: ScFus1
# Description: as §1
# ScHof1 = molecular target: ScHof1
# Description: as §1
# ScHse1 = molecular target: ScHse1
# Description: as §1
# ScLsb1 = molecular target: ScLsb1
# Description: as §1
# ScLsb2 = molecular target: ScLsb2
# Description: as §1
# ScLsb3 = molecular target: ScLsb3
# Description: as §1
# ScLsb4 = molecular target: ScLsb4
# Description: as §1
# ScMyo3 = molecular target: ScMyo3
# Description: as §1
# ScMyo5 = molecular target: ScMyo5
# Description: as §1
# ScNbp2 = molecular target: ScNbp2
# Description: as §1
# ScPex13 = molecular target: ScPex13
# Description: as §1
# ScRvs167 = molecular target: ScRvs167
# Description: as §1
# ScSho1 = molecular target: ScSho1
# Description: as §1
# ScSla1-D1-D2 = molecular target: ScSla1-D1-D2
# Description: as §1
# ScSla1-D3 = molecular target: ScSla1-D3
# Description: as §1
# SpAbp1-D1 = molecular target: SpAbp1-D1
# Description: as §1
# SpBbc1 = molecular target: SpBbc1
# Description: as §1
# SpBzz1-D1 = molecular target: SpBzz1-D1
# Description: as §1
# SpBzz1-D2 = molecular target: SpBzz1-D2
# Description: as §1
# SpCyk3 = molecular target: SpCyk3
# Description: as §1
# SpHof1 = molecular target: SpHof1
# Description: as §1
# SpHof1-2 = molecular target: SpHof1-2
# Description: as §1
# SpHof1-3 = molecular target: SpHof1-3
# Description: as §1
# SpHse1 = molecular target: SpHse1
# Description: as §1
# SpLsb1 = molecular target: SpLsb1
# Description: as §1
# SpLsb4 = molecular target: SpLsb4
# Description: as §1
# SpMyo1 = molecular target: SpMyo1
# Description: as §1
# SpNbp2 = molecular target: SpNbp2
# Description: as §1
# SpPex13 = molecular target: SpPex13
# Description: as §1
# SpRvs167 = molecular target: SpRvs167
# Description: as §1
# SpSla1-D1-D2 = molecular target: SpSla1-D1-D2
# Description: as §1
# SpSla1-D3 = molecular target: SpSla1-D3
# Description: as §1
binder,measurement,setting,value
B1,SPOT peptide array binding signal intensity,CaNbp2,319
same,SPOT peptide array binding signal intensity,CaRvs167,17.5
same,SPOT peptide array binding signal intensity,CaRvs167-3,5.5
same,SPOT peptide array binding signal intensity,CaSho1,76
same,SPOT peptide array binding signal intensity,CaSla1-D1-D2,118
same,SPOT peptide array binding signal intensity,CaSla1-D3,≤ 0
same,SPOT peptide array binding signal intensity,ScAbp1,52.5
same,SPOT peptide array binding signal intensity,ScBbc1,45.8
same,SPOT peptide array binding signal intensity,ScBem1-D1,53
same,SPOT peptide array binding signal intensity,ScBzz1-D1,32
same,SPOT peptide array binding signal intensity,ScBzz1-D2,43
same,SPOT peptide array binding signal intensity,ScCyk3,17
same,SPOT peptide array binding signal intensity,ScFus1,151
same,SPOT peptide array binding signal intensity,ScHof1,0.5
same,SPOT peptide array binding signal intensity,ScHse1,1190
same,SPOT peptide array binding signal intensity,ScLsb1,4
same,SPOT peptide array binding signal intensity,ScLsb2,6
same,SPOT peptide array binding signal intensity,ScLsb3,356
same,SPOT peptide array binding signal intensity,ScLsb4,10.5
same,SPOT peptide array binding signal intensity,ScMyo3,0.5
same,SPOT peptide array binding signal intensity,ScMyo5,1
same,SPOT peptide array binding signal intensity,ScNbp2,183
same,SPOT peptide array binding signal intensity,ScPex13,≤ 0
same,SPOT peptide array binding signal intensity,ScRvs167,25
same,SPOT peptide array binding signal intensity,ScSho1,250
same,SPOT peptide array binding signal intensity,ScSla1-D1-D2,370
same,SPOT peptide array binding signal intensity,ScSla1-D3,38.8
same,SPOT peptide array binding signal intensity,SpAbp1-D1,101
same,SPOT peptide array binding signal intensity,SpBbc1,3.5
same,SPOT peptide array binding signal intensity,SpBzz1-D1,202
same,SPOT peptide array binding signal intensity,SpBzz1-D2,≤ 0
same,SPOT peptide array binding signal intensity,SpCyk3,≤ 0
same,SPOT peptide array binding signal intensity,SpHof1,38.8
same,SPOT peptide array binding signal intensity,SpHof1-2,6.5
same,SPOT peptide array binding signal intensity,SpHof1-3,375
same,SPOT peptide array binding signal intensity,SpHse1,140
same,SPOT peptide array binding signal intensity,SpLsb1,8.75
same,SPOT peptide array binding signal intensity,SpLsb4,99
same,SPOT peptide array binding signal intensity,SpMyo1,7.75
same,SPOT peptide array binding signal intensity,SpNbp2,63.5
same,SPOT peptide array binding signal intensity,SpPex13,10
same,SPOT peptide array binding signal intensity,SpRvs167,14.5
same,SPOT peptide array binding signal intensity,SpSla1-D1-D2,≤ 0
same,SPOT peptide array binding signal intensity,SpSla1-D3,1
